Experiments:
Test in all cases: DAPPL (digital affinity profiling via proximity ligation, sequencing); 10 mM Tris-HCl pH 7.5, 50 mM NaCl, 1 mM DTT, 4% glycerol, room temperature, 30 min; GST-TFs on glutathione beads, 16-mer random dsDNA library, 0.1% formaldehyde crosslink after washing; high values mean tight binding
Details in all cases: protein: recombinant; tags: N-terminal GST; dsDNA, one strand shown
ELF3 = biological target: T1, ELF3 (Homo sapiens, UniProt P78545 1-371)
T1 sequence: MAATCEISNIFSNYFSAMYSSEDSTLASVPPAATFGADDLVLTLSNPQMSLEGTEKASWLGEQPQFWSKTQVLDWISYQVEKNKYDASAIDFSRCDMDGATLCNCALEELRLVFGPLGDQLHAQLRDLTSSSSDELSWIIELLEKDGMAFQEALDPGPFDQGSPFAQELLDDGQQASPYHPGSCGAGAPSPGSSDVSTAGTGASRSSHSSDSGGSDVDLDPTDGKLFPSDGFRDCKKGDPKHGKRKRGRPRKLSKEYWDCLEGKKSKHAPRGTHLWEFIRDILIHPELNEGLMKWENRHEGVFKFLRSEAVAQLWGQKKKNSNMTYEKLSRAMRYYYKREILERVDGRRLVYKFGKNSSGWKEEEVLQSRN
Summary of the method: (§1)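 Yeast served to express human transcription factors as GST fusions, which were then captured on glutathione beads and labelled with DNA barcodes. Pooled with a tag-only sample, they were incubated with 200 nmole of a 16-mer random double-stranded DNA library for 30 min at room temperature in Tris/NaCl/DTT/glycerol buffer, washed, crosslinked with 0.1% formaldehyde, ligated by proximity, amplified by PCR and sequenced. Dividing each hexamer's read frequency for a factor by its frequency for the tag-only sample gives the binding signal.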

ERF = biological target: T2, ERF (Homo sapiens, UniProt P50548 1-548)
T2 sequence: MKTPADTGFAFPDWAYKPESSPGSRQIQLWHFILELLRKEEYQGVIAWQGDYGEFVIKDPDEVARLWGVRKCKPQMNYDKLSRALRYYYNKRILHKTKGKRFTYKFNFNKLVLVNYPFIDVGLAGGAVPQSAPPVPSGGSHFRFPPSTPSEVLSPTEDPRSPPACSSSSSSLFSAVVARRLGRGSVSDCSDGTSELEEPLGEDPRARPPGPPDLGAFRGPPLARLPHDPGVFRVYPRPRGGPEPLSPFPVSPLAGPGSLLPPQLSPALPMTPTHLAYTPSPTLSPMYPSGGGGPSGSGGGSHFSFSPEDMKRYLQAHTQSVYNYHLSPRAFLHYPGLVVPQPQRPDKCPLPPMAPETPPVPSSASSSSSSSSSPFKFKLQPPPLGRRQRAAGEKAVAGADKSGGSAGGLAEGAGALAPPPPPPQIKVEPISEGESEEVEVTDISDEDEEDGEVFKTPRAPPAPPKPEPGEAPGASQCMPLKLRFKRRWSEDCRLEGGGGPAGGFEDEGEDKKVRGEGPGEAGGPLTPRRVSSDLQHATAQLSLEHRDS
Summary of the method: as §1

ETV7 = biological target: T3, ETV7 (Homo sapiens, UniProt Q9Y603 1-341)
T3 sequence: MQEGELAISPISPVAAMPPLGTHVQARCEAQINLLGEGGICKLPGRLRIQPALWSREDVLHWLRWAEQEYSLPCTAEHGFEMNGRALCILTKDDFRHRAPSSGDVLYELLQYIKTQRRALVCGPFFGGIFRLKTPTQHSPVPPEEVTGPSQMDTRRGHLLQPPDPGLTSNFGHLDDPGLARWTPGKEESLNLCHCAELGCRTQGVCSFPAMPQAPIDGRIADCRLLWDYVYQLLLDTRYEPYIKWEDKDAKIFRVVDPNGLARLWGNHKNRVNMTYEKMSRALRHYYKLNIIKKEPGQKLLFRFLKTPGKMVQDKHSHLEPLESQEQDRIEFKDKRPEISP
Summary of the method: as §1

CRX = CRX (Homo sapiens, UniProt O43186 1-299)
CRX, sequence (O43186 whole entry): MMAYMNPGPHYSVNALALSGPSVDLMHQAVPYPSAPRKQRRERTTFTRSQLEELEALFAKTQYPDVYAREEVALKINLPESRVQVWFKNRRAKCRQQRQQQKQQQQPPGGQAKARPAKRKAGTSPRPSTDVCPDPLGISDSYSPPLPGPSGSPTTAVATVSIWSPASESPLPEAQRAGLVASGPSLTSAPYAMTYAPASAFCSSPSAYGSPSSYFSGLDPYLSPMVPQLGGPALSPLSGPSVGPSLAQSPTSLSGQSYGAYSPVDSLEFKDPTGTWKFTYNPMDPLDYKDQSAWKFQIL
Summary of the method: as §1

ERG = biological target: T4, ERG (Homo sapiens, UniProt P11308 1-479)
T4 sequence: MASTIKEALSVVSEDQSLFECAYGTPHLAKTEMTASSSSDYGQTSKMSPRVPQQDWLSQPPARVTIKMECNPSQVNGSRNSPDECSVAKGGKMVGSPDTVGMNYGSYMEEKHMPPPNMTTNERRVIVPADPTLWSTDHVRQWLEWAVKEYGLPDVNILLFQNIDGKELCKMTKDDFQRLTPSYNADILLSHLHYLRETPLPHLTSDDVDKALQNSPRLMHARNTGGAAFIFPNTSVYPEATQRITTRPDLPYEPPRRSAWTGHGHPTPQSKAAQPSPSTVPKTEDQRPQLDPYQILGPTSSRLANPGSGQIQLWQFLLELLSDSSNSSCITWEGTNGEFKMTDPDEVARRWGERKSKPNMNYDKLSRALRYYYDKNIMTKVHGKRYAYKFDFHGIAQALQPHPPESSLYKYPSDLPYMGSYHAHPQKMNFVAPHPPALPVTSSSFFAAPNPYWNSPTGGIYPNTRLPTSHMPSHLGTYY
Summary of the method: as §1

FEV = biological target: T5, FEV (Homo sapiens, UniProt Q99581 1-238)
T5 sequence: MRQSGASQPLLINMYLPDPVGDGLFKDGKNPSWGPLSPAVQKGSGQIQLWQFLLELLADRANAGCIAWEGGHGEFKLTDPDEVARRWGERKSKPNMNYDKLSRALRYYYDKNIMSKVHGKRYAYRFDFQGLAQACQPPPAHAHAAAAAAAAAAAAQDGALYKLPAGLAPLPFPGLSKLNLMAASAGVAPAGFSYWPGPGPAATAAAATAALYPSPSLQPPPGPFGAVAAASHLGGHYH
Summary of the method: as §1

SPDEF = biological target: T6, SPDEF (Homo sapiens, UniProt O95238 1-335)
T6 sequence: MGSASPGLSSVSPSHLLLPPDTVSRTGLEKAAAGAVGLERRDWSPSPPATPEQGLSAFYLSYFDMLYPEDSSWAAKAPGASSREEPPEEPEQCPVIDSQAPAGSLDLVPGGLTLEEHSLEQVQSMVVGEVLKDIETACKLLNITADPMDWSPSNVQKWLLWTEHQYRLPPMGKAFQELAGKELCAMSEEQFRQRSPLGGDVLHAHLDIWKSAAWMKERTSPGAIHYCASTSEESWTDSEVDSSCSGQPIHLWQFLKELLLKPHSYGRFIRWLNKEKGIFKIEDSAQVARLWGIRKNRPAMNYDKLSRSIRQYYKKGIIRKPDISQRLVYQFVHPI
Summary of the method: as §1

ELF5 = biological target: T7, ELF5 (Homo sapiens, UniProt Q9UKW6-2 1-255)
T7 sequence: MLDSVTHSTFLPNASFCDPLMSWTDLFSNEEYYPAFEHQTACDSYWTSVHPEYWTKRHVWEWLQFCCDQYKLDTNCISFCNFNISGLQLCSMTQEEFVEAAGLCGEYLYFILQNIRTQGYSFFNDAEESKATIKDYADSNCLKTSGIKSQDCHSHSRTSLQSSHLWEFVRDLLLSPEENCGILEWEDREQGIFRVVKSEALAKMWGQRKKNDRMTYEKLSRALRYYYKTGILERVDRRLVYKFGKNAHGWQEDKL
Summary of the method: as §1

ETV3 = biological target: T8, ETV3 (Homo sapiens, UniProt P41162-2 1-143)
T8 sequence: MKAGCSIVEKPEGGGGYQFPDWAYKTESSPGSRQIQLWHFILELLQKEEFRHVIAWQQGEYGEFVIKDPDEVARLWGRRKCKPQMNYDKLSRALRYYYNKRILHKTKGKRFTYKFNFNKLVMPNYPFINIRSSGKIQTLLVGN
Summary of the method: as §1

SPI1 = SPI1 (Homo sapiens, UniProt P17947 1-270)
Summary of the method: as §1

GABPA = biological target: T9, GABPA (Homo sapiens, UniProt Q06546 1-454)
T9 sequence: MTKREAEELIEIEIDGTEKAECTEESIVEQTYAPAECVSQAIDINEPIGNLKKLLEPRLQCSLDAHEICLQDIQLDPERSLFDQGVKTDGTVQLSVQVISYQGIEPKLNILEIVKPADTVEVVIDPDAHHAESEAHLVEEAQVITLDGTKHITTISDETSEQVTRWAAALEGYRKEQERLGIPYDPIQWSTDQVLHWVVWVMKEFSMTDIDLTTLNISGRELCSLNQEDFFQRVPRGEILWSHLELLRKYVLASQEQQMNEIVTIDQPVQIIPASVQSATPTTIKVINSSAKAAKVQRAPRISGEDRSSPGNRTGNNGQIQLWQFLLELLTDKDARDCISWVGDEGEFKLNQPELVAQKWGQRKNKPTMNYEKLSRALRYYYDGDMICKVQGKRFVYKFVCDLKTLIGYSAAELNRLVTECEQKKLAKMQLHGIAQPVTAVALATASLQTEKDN
Summary of the method: as §1

ELF1 = ELF1 (Homo sapiens, UniProt P32519 1-619)
ELF1, sequence (P32519 whole entry): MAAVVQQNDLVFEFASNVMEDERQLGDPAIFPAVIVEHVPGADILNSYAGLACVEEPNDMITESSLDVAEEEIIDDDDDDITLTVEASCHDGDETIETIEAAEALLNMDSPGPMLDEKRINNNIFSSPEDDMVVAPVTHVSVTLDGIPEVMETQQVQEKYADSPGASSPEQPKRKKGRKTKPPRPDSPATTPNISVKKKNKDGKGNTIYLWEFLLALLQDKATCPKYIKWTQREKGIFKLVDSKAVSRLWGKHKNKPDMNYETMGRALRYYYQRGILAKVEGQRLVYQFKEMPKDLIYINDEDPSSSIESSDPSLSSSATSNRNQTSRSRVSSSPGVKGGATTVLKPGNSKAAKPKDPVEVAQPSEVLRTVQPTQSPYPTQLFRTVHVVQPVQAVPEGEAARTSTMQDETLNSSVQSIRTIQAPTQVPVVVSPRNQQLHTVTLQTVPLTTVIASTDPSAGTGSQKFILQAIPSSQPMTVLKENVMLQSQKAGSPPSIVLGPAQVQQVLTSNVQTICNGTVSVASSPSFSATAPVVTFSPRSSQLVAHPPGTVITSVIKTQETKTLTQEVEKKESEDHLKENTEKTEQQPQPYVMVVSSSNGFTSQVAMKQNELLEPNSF
Summary of the method: as §1

EHF = biological target: T10, EHF (Homo sapiens, UniProt Q9NZC4 1-300)
T10 sequence: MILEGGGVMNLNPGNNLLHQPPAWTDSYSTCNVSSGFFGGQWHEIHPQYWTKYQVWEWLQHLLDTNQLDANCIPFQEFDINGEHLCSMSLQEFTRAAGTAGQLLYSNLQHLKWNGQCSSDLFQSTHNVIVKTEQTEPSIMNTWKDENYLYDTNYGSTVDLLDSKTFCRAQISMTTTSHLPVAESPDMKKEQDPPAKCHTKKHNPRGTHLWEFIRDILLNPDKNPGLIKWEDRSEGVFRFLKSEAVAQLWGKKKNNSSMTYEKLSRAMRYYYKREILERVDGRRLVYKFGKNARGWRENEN
Summary of the method: as §1

ETV6 = ETV6 (Homo sapiens, UniProt P41212 1-452)
ETV6, sequence (P41212 whole entry): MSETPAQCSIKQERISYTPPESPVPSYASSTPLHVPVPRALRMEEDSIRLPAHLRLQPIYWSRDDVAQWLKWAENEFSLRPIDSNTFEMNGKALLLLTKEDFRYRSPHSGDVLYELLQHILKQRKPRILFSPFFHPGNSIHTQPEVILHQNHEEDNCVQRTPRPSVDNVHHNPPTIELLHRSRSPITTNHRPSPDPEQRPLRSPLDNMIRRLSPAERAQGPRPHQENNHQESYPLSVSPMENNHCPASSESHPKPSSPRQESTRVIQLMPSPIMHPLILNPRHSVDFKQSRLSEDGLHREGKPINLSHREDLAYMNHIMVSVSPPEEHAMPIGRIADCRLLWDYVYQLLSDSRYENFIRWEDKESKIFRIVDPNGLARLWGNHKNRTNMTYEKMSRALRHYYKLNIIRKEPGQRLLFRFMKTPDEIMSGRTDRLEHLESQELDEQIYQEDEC
Summary of the method: as §1

GAAAGG
binding signal (ELF3): 1.03 fold enrichment (6-mer frequency, TF over GST control)
binding signal (ERF): 1 fold enrichment (6-mer frequency, TF over GST control)
binding signal (ETV7): 1.02 fold enrichment (6-mer frequency, TF over GST control)

GCGTAA
binding signal (CRX): 1.03 fold enrichment (6-mer frequency, TF over GST control)

AGGATA
binding signal (ERG): 1.06 fold enrichment (6-mer frequency, TF over GST control)
binding signal (FEV): 1.01 fold enrichment (6-mer frequency, TF over GST control)
binding signal (CRX): 1.14 fold enrichment (6-mer frequency, TF over GST control)
binding signal (SPDEF): 1.31 fold enrichment (6-mer frequency, TF over GST control)
binding signal (ELF5): 1.17 fold enrichment (6-mer frequency, TF over GST control)
binding signal (ETV3): 1.06 fold enrichment (6-mer frequency, TF over GST control)

TATCGG
binding signal (CRX): 1.1 fold enrichment (6-mer frequency, TF over GST control)

AAGGGA
binding signal (SPI1): 1.07 fold enrichment (6-mer frequency, TF over GST control)
binding signal (ELF3): 1.03 fold enrichment (6-mer frequency, TF over GST control)

TAGCCG
binding signal (CRX): 1.05 fold enrichment (6-mer frequency, TF over GST control)

CGCCGT
binding signal (GABPA): 1.01 fold enrichment (6-mer frequency, TF over GST control)

TGTCGC
binding signal (ELF1): 1.04 fold enrichment (6-mer frequency, TF over GST control)
binding signal (EHF): 1.03 fold enrichment (6-mer frequency, TF over GST control)
binding signal (SPI1): 1.02 fold enrichment (6-mer frequency, TF over GST control)
binding signal (FEV): 1.02 fold enrichment (6-mer frequency, TF over GST control)
binding signal (ELF3): 1.08 fold enrichment (6-mer frequency, TF over GST control)
binding signal (ERF): 1.04 fold enrichment (6-mer frequency, TF over GST control)
binding signal (ELF5): 1.04 fold enrichment (6-mer frequency, TF over GST control)
binding signal (ETV6): 1.01 fold enrichment (6-mer frequency, TF over GST control)
